Columns and labels:
Type in all cases: functional
[1] = target: Solute carrier family 2, facilitated glucose transporter member 1 (Homo sapiens) (UniProt P11166); experiment: ST_JUDE_LEISH: Cytotoxicity at 2uM final concentration against transgenic Leishmania Mexicana promastigotes LmGLUT1 that are glucose transport deficient and complemented with the human glucose transporter GLUT1. Activity is measured by DNA content using SYBR green in vitro
[2] = target: Hexose transporter 1 (Plasmodium falciparum) (UniProt O97467); experiment: ST_JUDE_LEISH: Cytotoxicity at 2uM final concentration against transgenic Leishmania Mexicana promastigotes LmPfHT that are glucose transport deficient and complemented with the Plasmodium falciparum hexose transporter. Activity is measured by DNA content using SYBR green in vitro
[3] = target: Glucose transporter (Leishmania mexicana) (UniProt O61059); experiment: ST_JUDE_LEISH: Cytotoxicity at 2uM final concentration against transgenic Leishmania Mexicana promastigotes LmGT2 that are glucose transport deficient and complemented with the L. Mexicana glucose transporter 2. Activity is measured by DNA content using SYBR green in vitro

Chain of Solute carrier family 2, facilitated glucose transporter member 1 (Homo sapiens) (P11166 whole entry): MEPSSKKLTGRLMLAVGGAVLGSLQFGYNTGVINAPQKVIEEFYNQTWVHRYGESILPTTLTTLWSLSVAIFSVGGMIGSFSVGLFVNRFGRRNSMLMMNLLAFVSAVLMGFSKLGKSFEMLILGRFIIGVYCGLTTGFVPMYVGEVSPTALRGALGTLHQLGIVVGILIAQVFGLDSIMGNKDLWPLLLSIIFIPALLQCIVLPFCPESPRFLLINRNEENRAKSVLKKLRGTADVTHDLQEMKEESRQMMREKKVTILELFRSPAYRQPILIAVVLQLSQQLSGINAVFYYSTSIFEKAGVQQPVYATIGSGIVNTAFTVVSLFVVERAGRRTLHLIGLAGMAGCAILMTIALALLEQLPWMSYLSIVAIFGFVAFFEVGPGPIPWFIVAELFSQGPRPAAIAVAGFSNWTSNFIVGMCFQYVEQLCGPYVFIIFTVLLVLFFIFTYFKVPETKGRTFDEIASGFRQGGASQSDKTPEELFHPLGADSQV

| SMILES | inhibition [1] [%] | inhibition [2] [%] | inhibition [3] [%] |
| --- | --- | --- | --- |
| CN1CCN(c2ccnc3ccc(NC(=O)Nc4cccc5c(Br)cccc45)cc23)CC1 | 0.91 | 3.33 | 2.86 |
| CC(C)[C@H](NC(=O)c1ccc(O)c(-c2ccc(Cl)c(Cl)c2)c1)C(=O)NCCN(C)C | 0.25 | 0.6 | 1.16 |
| O=C(NCCN1CCCC1)c1cccc(-c2ccc(-c3nc4cc(F)ccc4[nH]3)cc2)c1 | -0.09 | -0.39 | -1.28 |
| Cc1cc(N2CCCC2)nc(Nc2ccc(NC(=O)c3ccc(Br)o3)cc2)n1 | 4.16 | 9.42 | 5.64 |
| Cc1ccccc1C1CCN(c2ccc(C(=O)Nc3ccccc3)cn2)CC1 | -0.55 | -0.98 | -5.64 |
| Fc1ccc(C=NNc2nc3ccccc3[nH]2)cc1 | 16.4 | 13.1 | 12.1 |
| c1cc(CNc2ncc(-c3ccsc3)c(-c3nccs3)n2)ccn1 | 7.08 | 9.37 | 6.45 |
| O=C(NCc1ccc(C(F)(F)F)cc1)c1cccc(-c2nnc(-c3cccc(-c4cncnc4)c3)o2)c1 | 9.91 | 4.62 | 4.68 |
| CCOc1ccc(S(=O)(=O)N(C)c2ccc(OCC(=O)Nc3nccs3)cc2)cc1 | 5.83 | 0.61 | 1.43 |
| Cc1cc(N[C@@H](Cc2ccccc2)C(=O)Nc2ccccc2)nc(NCCN2CCCC2)n1 | -2.01 | -2.84 | -2.29 |
| CC(C)N(Cc1ccc(-c2ccc(C(F)(F)F)cc2)cc1)C(=O)Cn1c(CCc2cccc(F)c2F)cc(=O)c2ccc(CCCN3CCCCC3)cc21 | 3.56 | 4.4 | 3.61 |
| Cc1ccnc(NC(c2cccc(OCc3ccccc3)c2)c2ccc3cccnc3c2O)c1 (stereo not given) | 0.07 | 1.21 | -1.47 |
| COc1ccc(CNc2nc(Nc3cccc(C#N)c3)nc(Nc3cccc(C#N)c3)n2)cc1Cl | 3.25 | 0.95 | -1.38 |
| Cc1cccc2nc(-c3ccc(-c4ccc(CN5CCCC5CN)cc4)cc3)[nH]c12 (stereo not given) | 6.95 | 6.96 | 4.26 |
| CCOC(=O)c1ccc(NC(=O)c2ccccc2C(=O)O)cc1 | 0.53 | 1.23 | -0.02 |
| CCCCNC(=O)[C@H](CC1CCCCC1)NC(=O)c1ccc(O)c(-c2ccc(Cl)c(Cl)c2)c1 | -0.2 | -1.98 | 0.36 |
| COc1ccc(NC(=O)[C@H](Cc2ccccc2)Nc2cc(C)nc(Nc3ccccc3)n2)cc1 | 12.3 | 14.5 | 10.4 |
| CNC(=O)CSc1nnc(-c2ccc(C)cc2)c(-c2ccc(C)cc2)n1 | 2.46 | 2.74 | 1.88 |
| O=C(NC1CCN(Cc2ccccc2)C1)c1ccc(Nc2ccc(Br)cc2)nc1 (stereo not given) | 1.79 | 0.12 | -1.43 |
| CC1(C)NC(N)=NC(=N)N1OCCc1ccccc1 | 1.18 | 0.77 | 0.66 |
| N=C(Nc1ccccc1)Nc1cccc(Cc2ccc([N+](=O)[O-])cc2)n1 | 5.43 | 3.98 | 0.1 |
| Cc1sc2cc(Cl)cc(Cl)c2c1S(=O)(=O)Nc1ccc2nccc(N3CCNCC3)c2c1 | -1.42 | -0.22 | -0.24 |
| Cc1cccc(-c2c(C)nc(N)nc2N)c1 | 4.96 | 2.06 | 1.08 |
| CN1CCC(N2CCN(c3ccc4c(=O)nc(CCc5cccc(F)c5F)n(CC(=O)N(C)Cc5ccc(-c6ccc(C(F)(F)F)cc6)cc5)c4n3)CC2)CC1 | -0.12 | 0.33 | 6.67 |
| CN(C)CCN(Cc1ccccc1-c1ccc(CNCCc2ccccc2)cc1)C(=O)NC1CCCCC1 | 3.67 | 3.66 | 0.85 |

From ChEMBL document CHEMBL3433997, “St. Jude Leishmania screening dataset” (2016)
